In PubChem BioAssay AID623868 (Vanderbilt High Throughput Screening Facility, 2012):
The campaign covered roughly 2,100 compounds. About 760 (36%) were called active. Only a sample is shown. A number with no mark means an inactive call.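 The calls were made as follows: active = thallium-flux fluorescence traces judged by eye to show enhanced or reduced glutamate response, manual score 1 or -1, so both directions (some results past the limit were not filed as active); inactive = the rest, including fluorescent or raised-baseline compounds.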

Test: non-GIRK thallium flux modulation in mGlu8 cells, confirmation, counter-screen for GIRK activator project, cell-based, HEK-293 rmGlu8, no GIRK (AID 623868);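 also: extra codes mark interference with 3 for fluorescent and 4 for baseline rise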
Settings: thallium flux fluorescence, at 10 µM, actives lie on both sides, codes: 1 enhancer, -1 blocker, 0 none, thallium stimulus containing EC20 glutamate

SMILES	manual score
CC1=C(n2nnc3ccccc32)C(c2ccccc2)C(C#N)=C(N)O1 (stereo not drawn)	0
CCn1c(NC(=O)Nc2cccc(C)c2C)cc2sccc21	0
COc1cc(NC(=O)C(=O)NNC(=O)C2CCCCC2)c(OC)cc1Cl	1 (active)
C=CCN(CC=C)C(=S)NC(=O)/C=C/c1ccc(C)cc1	1 (active)
CC(C)C(=O)NC(=S)N(Cc1ccccc1)Cc1ccccc1	1 (active)
CC(C)Oc1ccccc1C1Nc2ccccc2C(=O)N1c1ccc2c(c1)OCCO2 (stereo not drawn)	0
Cc1ccc2oc(-c3cccc(NC(=S)NC(=O)c4cccs4)c3)nc2c1	1 (active)
CC(C)(C)C1CCC2(CC1)Nc1cccc3cccc(c13)N2	0
CN(C)S(=O)(=O)c1cccc(NC(=S)Nc2cc(Cl)cc(Cl)c2)c1	0
O=C(Nc1ccc(F)cc1)c1cccnc1N1CCOCC1	0
O=C(Nc1ccccc1C(=O)N/N=C/c1ccco1)c1ccccc1	1 (active)
c1ccc2c(N3CCCCCC3)nc(-c3ccncc3)nc2c1	0
CC(C)Cn1cnc2c(c(-c3ccccc3)c(-c3ccccc3)n2Cc2ccco2)c1=N	0
CCc1nnc(NS(=O)(=O)c2ccc(NC(=S)NC(=O)c3ccccc3)cc2)s1	0
CC(=O)Nc1ccc(Oc2ncccn2)cc1	0
Cc1cccc(C)c1NC(=S)NC(=O)CCc1ccccc1	1 (active)
CCc1ccc(Nc2nc3ccccc3c(=O)s2)cc1	1 (active)
Cn1c(C(=O)OC(C(=O)NC2CCCCC2)c2ccncc2)cc2sccc21 (stereo not drawn)	0
CCn1c2ccccc2c2cc(/C=N/n3cn[nH]c3=S)ccc21	1 (active)
COc1ccc(CN(C)CC(=O)NC(=O)NCc2ccccc2)cc1OC	0
Cc1ccc(C(=O)NNC(=S)NC(=O)COc2ccccc2)cc1	1 (active)
C1CCC2(CC1)OCC1(CO2)COC2(CCCCC2)OC1	0
O=C(NC(=S)N1CCCc2ccccc21)c1ccc(Cl)cc1	1 (active)
O=c1[nH]c(CS(=O)(=O)c2ccccc2)nc2ccccc12	0
O=C(Nc1cccs1)Nc1c(F)c(F)c(F)c(F)c1F	0
CN(Cc1ccccc1)C(=S)NC(=O)c1ccc(-c2ccccc2)cc1	1 (active)
N#CC1=C(N)Oc2n[nH]c(-c3cccs3)c2C1c1ccco1 (stereo not drawn)	3

SMILES	manual score
CCOC(=O)C1=C(CC)Nc2ccccc2N=C1NC(=O)Nc1ccc(Cl)c(Cl)c1	0
C=C(C)CNC(=S)Nc1cccc2cnccc12	0
COc1cccc(NC(=O)CSc2nc(N)cc(N)n2)c1	0
COc1cccc(NC(=O)Cn2cc3c(n2)CCCCC3)c1	0
CCCCCNC(=O)c1ccc2c(=O)[nH]c3c(C(=O)NCC4CCCO4)sc(=S)n3c2c1 (stereo not drawn)	-1 (active)
Cc1ccc(SC(C)C(=O)Nc2ccc(S(=O)(=O)N3CCOCC3)cc2)cc1 (stereo not drawn)	0
CC(Sc1nnnn1C)C(=O)Nc1ccc(Oc2ccccc2)cc1 (stereo not drawn)	0.5
O=C(c1cc(-c2ccccc2)on1)N1CCCC1	0
Cc1ccc(NC(=O)CSc2nccn2C)cc1S(=O)(=O)N1CCOCC1	0
CCC(C)NC(=O)CSc1nc2ccccc2c(=O)n1Cc1ccc(OC)cc1 (stereo not drawn)	1 (active)
Fc1ccc(NC(=S)N/N=C/c2cccc(Br)c2)c(F)c1	1 (active)
CC(=O)Nc1cccc2c1C(=O)N(c1cccc(C)c1)C2=O	0
CCc1c(C)c(C#N)c2nc3ccccc3n2c1NCc1ccco1	-1 (active)
CCOc1ccc(OCCSc2nc3ccccc3[nH]2)cc1	0
COC(=O)c1onc(C(=O)c2ccccc2)c1C(=O)OC	-1 (active)
CN1C(=O)c2oc3ccccc3c(=O)c2C1c1ccccn1 (stereo not drawn)	0
Cc1ccc(-c2nnc(SCC(=O)Nc3ccc4c(c3)OCCO4)n2N)cc1	0
Fc1cc(F)c2nc(Nc3nc4c(F)cccc4s3)sc2c1	1 (active)
O=C(Nc1nnc(-c2ccco2)o1)c1ccc2ccccc2c1	1 (active)
COc1ccc(NC(=O)CSc2nc3ccccc3c(=O)n2CCCN2CCCCC2)c(OC)c1	0
O=C(NC(=Nc1ccccc1)N1CCOCC1)Nc1ccccc1	0
CC1CCN(C(C(=O)Nc2ccc3c(c2)OCO3)c2ccccc2)CC1 (stereo not drawn)	0
COc1ccc(C(=O)N/N=C/c2ccc3cccc(OCc4ccccc4)c3n2)cc1	1 (active)
CCOC(=O)CSc1cc(CSc2ccccc2)nc(-c2ccccc2)n1	0
CC(C)CC(=O)NC(=S)Nc1nc(-c2cccc3ccccc23)cs1	0
COc1ccc(-c2nnc(NC(=O)c3ccc(S(=O)(=O)N4CCc5ccccc5C4)cc3)o2)cc1	1 (active)
